Only some compounds are listed: those with a hit (about 3.2% of all), similar ones and a draw of the others.
ERa coact inh – blocks coactivator binding to human estrogen receptor alpha; TR-FRET ER-alpha LBD / SRC-1 peptide, estradiol-bound; inhibition, % at 25.6 µM; 1.7% of 86,000 active; AID 629; in the data active = inhibition above about 50%;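 note: 0% = receptor plus peptide control and 100% = peptide only without receptor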
ERa SRC1 pot – ER-alpha (human) coactivator binding potentiation; P03372; TR-FRET ERalpha-LBD/SRC-Cy5 coactivator binding, 2 h; 100 = basal binding, no effect; coactivator binding (% of control), % at 25.6 µM; 1.3% of 86,000 active; AID 639; in the data active = activity above about 200%;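 note: binding measured in presence of low estradiol as agonist stimulus; 0% = peptide alone without receptor and 100% = receptor with peptide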
EphB4 ephrin blk – antagonists of human EphB4-ephrin-B2 interaction; inhibition, % at 7 µM; 0.15% of 97,000 active; EphB4 LBD / TNYL-RAW-Alexa532 peptide, fluorescence polarization;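 active = inhibition above the screen-wide mean inhibition plus 3 SD, cut at about 15% in these data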;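 note: 0% = DMSO wells and 100% = excess unlabeled TNYL-RAW peptide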
ERb coact inh – blocks coactivator binding to human estrogen receptor beta; 1.3% of 86,000 active; Q92731; TR-FRET ER-beta LBD / SRC1-Cy5 peptide binding; receptor agonist-loaded with 1 µM estradiol; inhibition, % at 25.6 µM;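 active = compounds whose percent inhibition of the receptor-coactivator binding signal exceeds about 50% in the single-dose screen, limit read from the data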;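 note: 0% = receptor plus peptide wells without compound and 100% = peptide-only wells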
Target sequence (Q92731 whole entry, looked up, the tested form may be a part): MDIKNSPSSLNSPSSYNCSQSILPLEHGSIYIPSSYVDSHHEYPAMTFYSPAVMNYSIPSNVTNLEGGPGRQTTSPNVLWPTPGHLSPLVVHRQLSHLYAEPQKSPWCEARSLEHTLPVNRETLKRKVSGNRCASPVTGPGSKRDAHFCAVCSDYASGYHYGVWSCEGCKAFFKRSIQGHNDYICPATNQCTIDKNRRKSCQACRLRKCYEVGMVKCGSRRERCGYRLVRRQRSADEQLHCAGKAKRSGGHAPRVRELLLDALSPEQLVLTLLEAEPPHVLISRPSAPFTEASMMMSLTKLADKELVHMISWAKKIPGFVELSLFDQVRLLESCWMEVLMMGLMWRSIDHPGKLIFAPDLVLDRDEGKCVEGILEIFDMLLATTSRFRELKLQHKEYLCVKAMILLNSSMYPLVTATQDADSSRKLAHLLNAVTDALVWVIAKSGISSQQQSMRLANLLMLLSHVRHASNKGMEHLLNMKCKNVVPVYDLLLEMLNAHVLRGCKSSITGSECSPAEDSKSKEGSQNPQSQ
MT1-MMP txn act – activates MT1-MMP transcription; HT1080 MT1-MMP promoter luciferase reporter, luminescence, overnight; hits give high values; activation factor at 10 µM; 0.16% of 86,000 active; AID 750;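 active = activation factor of at least 2 for MT1-MMP transcription at 10 µM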
Candida biofilm – kills Candida albicans biofilms. inhibition, % at 6 µM. AID 834. 0.14% of 85,000 active. C. albicans biofilm + clotrimazole, Alamar Blue;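 active = inhibition above 20%; inactive = inhibition below 20%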;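 note: preformed 24 hr biofilms exposed to compound for 48 hr; 0% = biofilm without compound and 100% = blank killed by clotrimazole plus chlorhexidine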
* = called active by the depositor; · = not tested or not shown; ! = a repeat was not active; [ ] = dose if it differs, or a comment.

SMILES | ERa coact inh | ERa SRC1 pot | EphB4 ephrin blk | ERb coact inh | MT1-MMP txn act | Candida biofilm
Nn1c(-c2ccccc2Cl)nnc1-c1ccccc1Cl | -5 | 119 | 2 | -7 | 2* | ·
Cc1ccccc1Cn1ccc(NC(=O)c2cnn3c2NC(c2ccccc2)CC3C(F)(F)F)n1 (stereo not drawn) | -7 | 104 | -6 | 2 | 1.2 | 4
COc1cc(/C=c2\sc3nc(-c4ccncc4)nn3c2=O)ccc1OC(C)=O | 68* | 59 | -3 | 45 | 1.2 | 4
COc1ccccc1-c1nnc2sc(-c3ccc(N(C)C)cc3)nn12 | · | · | · | · | 0.5 | ·
COc1ccc(CNc2ccc(-c3ccccc3OC)nn2)cc1 | -4 | 97 | 6 | -8 | 1.2 | 2
O=C(CCn1nc(-c2ccc(Cl)cc2)ccc1=O)NCCCN1CCCCCC1 | 74*[fluorescence artefact?] | 99 | 2 | 31 | · | 1
COc1cccc(-c2nc(CS(=O)CC(=O)NCc3ccccc3Cl)c(C)o2)c1 (stereo not drawn) | -9 | 114 | -3 | 1 | 1.1 | 11
Cc1ccc(-n2ncc3c(=O)[nH]c(SCC(=O)N4CCCC4)nc32)cc1C | 0 | 115 | · | -7 | 1.1 | 13
Oc1ccc(-c2nc(-c3ccc(O)c(O)c3)cs2)cc1 | 68*[fluorescence artefact?] | 19 | · | 82* | 0.8 | 2
COc1ccc(/C=N/N2C(=O)CSC2=S)cc1 | -7 | 102 | -2 | 1 | 1.1 | 4
Cc1cccc(OCC(=O)Nc2ccc(N3CCCC3)cc2)c1C | 95*[fluorescence artefact?] | 6 | · | 59*[fluorescence artefact?] | 0.9 | 7
COC(=O)Oc1c(Br)c(=O)oc2ccccc12 | 64* | 32 | -3 | 45 | 0.9 | 8
O=C(NCCCN1CCCC1=O)NC12CC3CC(CC(C3)C1)C2 | -6 | 111 | 16* | -5 | 0.9 | 3
C[N+](C)(C)CCOP(=O)(O)OP(=O)([O-])OC[C@H]1O[C@@H](n2ccc(N)nc2=O)[C@H](O)[C@@H]1O | -6 | 121 | · | 0 | 1.1 | 10
Fc1cccc(Nc2nc3ccccc3n3nnnc23)c1 | -7 | 107 | 4 | -4 | · | 8
C[C@@]1(C(NC(=O)c2ccccc2)c2ccc(-c3ccccc3)cc2)C[C@H]1C1CCCCC1 (stereo partly drawn) | · | · | · | · | 1.1 | ·
CCN1C=C(Cc2cccs2)C2=C(C1)C(c1cccs1)C(C#N)=C(N)O2 (stereo not drawn) | 33 | 50 | -7 | 23 | 1.1 | 0
CCN(CC)c1ccc2cc(-c3nnc(-c4ccccc4)o3)c(=O)oc2c1 | 48 | 194 | 0 | 32 | 2* | 6
CCOC(=O)CSc1nc(N)c(C#N)c(-c2ccc(OCC)cc2)c1C#N | 34 | 187 | 3 | 37 | 1.2 | 5
CCC1=C2CC[C@H]3C(=O)NC(=O)[C@H]3[C@H]2[C@@]2(C)C(=NCCc3c[nH]c4ccccc34)OC(=O)N2C1=O | · | · | · | · | 1.2 | ·
Clc1ccccc1-c1nc(-c2cccnc2)no1 | -5 | 98 | 6 | -8 | 0.8 | 7
COc1cccc(C(=O)N2CCN(c3ncccn3)CC2)c1 | -2 | 110 | -5 | -1 | 1 | 8
CCn1c(SCC(=O)Nc2sc3c(c2C#N)CCCC3)nnc1-c1ccco1 | 4 | 99 | -5 | 2 | 1.1 | 1
Cc1ccc(-c2nc3cnccn3c2Nc2c(C)cccc2C)o1 | 0 | 91 | -4 | -6 | · | 9
c1coc(-c2nc(-c3ccco3)c(-c3ccco3)nc2-c2ccco2)c1 | 87*[fluorescence artefact?] | 10 | 19* | 85*[fluorescence artefact?] | 1.1 | 8
SMILES | ERa coact inh | ERa SRC1 pot | EphB4 ephrin blk | ERb coact inh | MT1-MMP txn act | Candida biofilm
CN1CCc2c(sc3ncn4nc(-c5ccccc5O)nc4c23)C1 | 94*[fluorescence artefact?] | 10 | -1 | 77*[fluorescence artefact?] | · | 7
O=C(N/N=C/c1ccncc1)c1cc([N+](=O)[O-])cc([N+](=O)[O-])c1O | · | · | 19* | · | · | ·
O=C(Nc1nc2ccccc2[nH]1)C1CC(=O)N(c2ccc3c(c2)OCCO3)C1 (stereo not drawn) | 68*[fluorescence artefact?] | 53 | -1 | 43 | 1.2 | ·
CCCOc1ccc(N)cc1N | 99*[fluorescence artefact?] | -3 | 11 | 99*[fluorescence artefact?] | 1.1 | ·
O=C(NCc1ccccc1)NS(=O)(=O)c1ccccc1Cl | · | · | · | · | 0.9 | ·
O=C(c1cc(S(=O)(=O)N2CCCCC2)ccc1F)N1CCCCC1 | · | · | -4 | · | 1.1 | ·
COc1cc2c(=O)n(Cc3ccccc3)c(=O)n(CC(=O)NCc3ccco3)c2cc1OC | 37 | 349*[fluorescence artefact?] | 3 | 4 | 1.1 | 4
COC(=O)Nc1sccc1C(=O)Nc1sccc1C(=O)OC | 12 | 201* | -6 | 6 | 1.1 | -1
CCn1cc(C(=O)O)c(=O)c2cc(F)c(N3CCNCC3)nc21 | -5 | 108 | · | -3 | 1.1 | 22*
O=C(Nc1cnn(C23CC4CC(CC(C4)C2)C3)c1)c1cnn2c(C(F)(F)F)cc(-c3ccco3)nc12 | 81* | 173 | 2 | 60* | 1.1 | 2
CC1=C(C(=O)Nc2ccccc2C)C(c2cccnc2)n2nc(CCCO)nc2N1 (stereo not drawn) | -9 | 111 | -2 | -5 | 1 | 6
O=C(Nc1cc(Oc2ccccc2)cc([N+](=O)[O-])c1)C12CC3CC(C1)CC(n1cnc(Cl)n1)(C3)C2 | · | · | 1 | · | · | ·
CCc1c(C)sc(NC(=O)CC#N)c1C#N | 77*[fluorescence artefact?] | 40 | 11 | 64*[fluorescence artefact?] | 1.2 | 4
COc1ccc(C=O)cc1CSc1nnc(COc2cccc3cccnc23)o1 | -6 | 96 | -9 | -17 | 1.2 | 6
C=CCN(CC=C)C(=S)Nc1ccccc1 | · | · | 2 | · | · | ·
Cc1cc(-c2ccc(Cl)cc2)c(C#N)c(N)n1 | 39 | 285*[fluorescence artefact?] | -2 | 32 | 1.2 | 5
NC(=O)CSc1nnc(Cn2c(=O)sc3ccccc32)n1-c1cccc(Cl)c1 | -4 | 94 | 3 | 1 | 1 | -4
Clc1ccc(-c2nnc3sc(-c4ccccn4)nn23)cc1 | 9 | 105 | -1 | 7 | 0.9 | 4
CC(C)C(NS(=O)(=O)c1ccc2c3c(cccc13)C(=O)N2)C(=O)O (stereo not drawn) | 24 | 84 | 3 | 39 | 1 | -9
Cc1ccccc1Nc1nc(N)nc(CSc2nnc3sc4ccccc4n23)n1 | 2 | 110 | -4 | -10 | 1.2 | 7
COC(=O)c1ccc2c(=O)n(CCN3CCOCC3)c(SCC(=O)C(C)(C)C)nc2c1 | 9 | 786*[fluorescence artefact?] | -5 | 4 | 1.1 | 7
Cc1c(N2C(=O)c3ccc4c5c(ccc(c35)C2=O)CC4)c(=O)n(-c2ccccc2)n1C | 95*[fluorescence artefact?] | -1 | -1 | 92*[fluorescence artefact?] | 1 | 8
COc1ccc(CCn2c(=N)c(C#N)cc3c(=O)n4ccccc4nc32)cc1 | · | · | · | · | 1 | ·
CC(C)NC(=O)CN1C(=O)NC(CCc2ccccc2)C1=O (stereo not drawn) | 61*[fluorescence artefact?] | 107 | 5 | -4 | 1.1 | -2
c1ccc(-c2nc3c(ccc4ccccc43)[nH]2)nc1 | -17 | 91 | 5 | -8 | 2.3* | 4
Cc1[nH]n(-c2ccccc2)c(=O)c1Sc1ccc(Cl)cc1 | 39 | 72 | -7 | 81* | 1.1 | 3
O=C(Nc1ccc([N+](=O)[O-])cc1)/C(=C/c1cccc([N+](=O)[O-])c1)NC(=O)C1CCCCC1 | 3 | 88 | -4 | 31 | 1.1 | 13
